# Counter-ions that a name gives are not always drawn.
# Target: PARP1 L713F-nLuc biosensor (HCT116) (UniProt P09874)
# Assay: PARP1 L713F-nLuc/akaLuc ratio relative to DMSO control (biosensor stabilization) (fold change); higher = more PARP1 biosensor stabilization (target engagement / stabilizer), active = hit call of the paper
# Settings: stock concentration (mM; final µM = stock mM x 1): 10; 24 h;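 active = log2 fold change beyond 2 SD from the library mean after excluding viability outliers; inactive = within 2 SD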
# Sequence of PARP1 L713F-nLuc biosensor (HCT116) (P09874 whole entry L713F, looked up): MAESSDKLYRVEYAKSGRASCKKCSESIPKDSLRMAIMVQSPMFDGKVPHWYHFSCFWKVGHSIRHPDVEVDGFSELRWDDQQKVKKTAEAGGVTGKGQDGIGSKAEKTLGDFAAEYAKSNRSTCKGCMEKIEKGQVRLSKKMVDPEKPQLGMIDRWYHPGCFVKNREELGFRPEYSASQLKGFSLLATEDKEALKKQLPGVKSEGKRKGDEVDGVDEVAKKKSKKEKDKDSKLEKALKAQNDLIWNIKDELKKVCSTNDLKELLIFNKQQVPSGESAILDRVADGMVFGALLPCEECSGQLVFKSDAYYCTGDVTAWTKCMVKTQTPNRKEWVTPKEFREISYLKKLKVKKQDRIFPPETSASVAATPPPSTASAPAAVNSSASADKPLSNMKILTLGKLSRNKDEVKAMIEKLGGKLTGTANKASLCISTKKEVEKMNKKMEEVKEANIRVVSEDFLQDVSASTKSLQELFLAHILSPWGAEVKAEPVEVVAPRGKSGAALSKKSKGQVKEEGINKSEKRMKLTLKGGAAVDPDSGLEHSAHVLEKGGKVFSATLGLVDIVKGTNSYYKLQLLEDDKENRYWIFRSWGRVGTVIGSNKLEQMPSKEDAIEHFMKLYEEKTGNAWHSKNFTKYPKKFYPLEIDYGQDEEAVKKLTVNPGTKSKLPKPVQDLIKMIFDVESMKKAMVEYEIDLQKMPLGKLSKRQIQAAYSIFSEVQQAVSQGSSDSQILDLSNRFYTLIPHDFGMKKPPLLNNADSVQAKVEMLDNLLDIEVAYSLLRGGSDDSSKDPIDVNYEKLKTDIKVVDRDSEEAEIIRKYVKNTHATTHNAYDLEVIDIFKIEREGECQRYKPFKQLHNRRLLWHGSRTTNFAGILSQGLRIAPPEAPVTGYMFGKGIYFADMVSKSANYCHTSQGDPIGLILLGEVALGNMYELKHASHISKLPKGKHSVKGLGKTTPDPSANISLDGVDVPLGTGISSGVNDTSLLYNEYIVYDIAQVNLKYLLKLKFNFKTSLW
row,SMILES,PARP1 L713F-nLuc/akaLuc ratio
1,CC(=O)N(O)CCCCCNC(=O)CCC(=O)N(O)CCCCCNC(=O)CCC(=O)N(O)CCCCCN [Deferoxamine mesylate],0.984 (inactive)
2,C=CC[C@@H]1/C=C(\C)C[C@H](C)C[C@H](OC)[C@H]2O[C@@](O)(C(=O)C(=O)N3CCCC[C@H]3C(=O)O[C@H](/C(C)=C/[C@@H]3CC[C@@H](O)[C@H](OC)C3)[C@H](C)[C@@H](O)CC1=O)[C@H](C)C[C@@H]2OC [Tacrolimus (FK506)],0.7 (inactive)
3,CN1CCN(c2cccc(Nc3nc4c(-c5ccc(S(C)(=O)=O)cc5)cccn4n3)c2)CC1,0.968 (inactive)
4,Cc1cc(C)nc(SCC(=O)Nc2ncc(Cc3cccc4ccccc34)s2)n1,0.926 (inactive)
5,CN1CCN(c2nc(C3=C(c4c[nH]c5ccccc45)C(=O)NC3=O)c3ccccc3n2)CC1 [Sotrastaurin],1.31 (inactive)
6,S=c1[nH]cnc2nc[nH]c12 [Mercaptopurine (6-MP)],2.51 (inactive)
7,CCS(=O)(=O)N1CCN(c2ccc(Nc3ncc(C(N)=O)c(NC4CC4)n3)cc2)CC1 [Cerdulatinib],1.82 (inactive)
8,O=C(O)CC[C@H]1CC[C@@](c2cc(F)ccc2F)(S(=O)(=O)c2ccc(Cl)cc2)CC1,0.688 (inactive)
9,CC(=O)NCC(=O)N1[C@@H]2CC[C@H]1c1ccc(Nc3ncc(C(F)(F)F)c(NC4CCC4)n3)cc12,1.27 (inactive)
10,Cc1cc(CN2CCN(c3c(Br)cnc4nc(-c5ccc(N6CCN(C)CC6)cc5)[nH]c34)CC2)no1,1.37 (inactive)
11,CC(C)(C)C[C@@H]1N[C@@H](C(=O)N[C@H]2CC[C@H](O)CC2)[C@H](c2cccc(Cl)c2F)[C@]12C(=O)Nc1cc(Cl)ccc12,0.287 (active)
12,CCc1cc2c(cc1N1CCC(N3CCOCC3)CC1)C(C)(C)c1[nH]c3cc(C#N)ccc3c1C2=O,2.06 (inactive)
13,N#CC[C@H](C1CCCC1)n1cc(-c2ncnc3[nH]ccc23)cn1 [Ruxolitinib (phosphate)],0.575 (inactive)
14,COc1cc2nccc(Oc3ccc(NC(=O)NC4CC4)c(Cl)c3)c2cc1C(N)=O [Lenvatinib (E7080)],0.673 (inactive)
15,Cc1cn(-c2cc(NC(=O)c3ccc(C)c(Nc4nccc(-c5cccnc5)n4)c3)cc(C(F)(F)F)c2)cn1 [Nilotinib (AMN-107)],0.959 (inactive)
16,CC(C)(C)c1nc2c3cc[nH]c(=O)c3c3cc(F)ccc3c2[nH]1 [Pyridone 6],0.692 (inactive)
17,CNc1nc(Nc2cn(C(C)(C)C#N)nc2C)ncc1C(F)(F)F,0.811 (inactive)
18,CC(=O)Nc1cccc(-n2c(=O)n(C3CC3)c(=O)c3c(Nc4ccc(I)cc4F)n(C)c(=O)c(C)c32)c1,0.502 (inactive)
19,CCNC(=O)C#Cc1ccc2c(C(=Nc3ccc(CN(C)C)cc3)c3ccccc3)c(O)[nH]c2c1,0.604 (inactive)
20,Cc1ccc(F)c(NC(=O)Nc2ccc(-c3cccc4[nH]nc(N)c34)cc2)c1 [Linifanib (ABT-869)],3.59 (active)
21,O=C(O)[C@]1(Cc2cccc(Nc3nccs3)n2)CC[C@@H](Oc2cccc(Cl)c2F)CC1,1.05 (inactive)
22,NC(=O)c1cccc2cn(-c3ccc([C@@H]4CCCNC4)cc3)nc12 [Niraparib (hydrochloride)],4.39 (active)
23,COc1ccc(COc2cc3oc(=O)c4cc(C(C)O)ccc4c3cc2OC)cc1 (configuration not stated) [Palomid 529 (P529)],0.578 (inactive)
24,CC(C)[C@H]1C(=O)N[C@@H](CCCN=C(N)N)C(=O)NCC(=O)N[C@@H](CC(=O)O)C(=O)N[C@H](Cc2ccccc2)C(=O)N1C,0.738 (inactive)
25,CCN(C(=O)c1cc(F)ccc1Oc1cncnc1N1CC2(CCN(C[C@H]3CC[C@H](NS(=O)(=O)CC)CC3)CC2)C1)C(C)C,0.797 (inactive)
26,Cc1nc(C(=O)NCC(=O)O)c(O)c2ccc(Oc3ccccc3)cc12 [Roxadustat (FG-4592)],1.63 (inactive)
27,CO[C@H]1C[C@@H]2CC[C@@H](C)[C@@](O)(O2)C(=O)C(=O)N2CCCC[C@H]2C(=O)O[C@H]([C@H](C)C[C@@H]2CC[C@@H](OC(=O)C(C)(CO)CO)[C@H](OC)C2)CC(=O)[C@H](C)/C=C(\C)[C@@H](O)[C@@H](OC)C(=O)[C@H](C)C[C@H](C)/C=C/C=C/C=C/1C,0.565 (inactive)

# Reference: the supplement of paper PMC11624193, “Coupling cellular drug-target engagement to downstream pharmacology with CeTEAM” (Nature Communications, 2024)
